The record followed here is ChEMBL document CHEMBL1961873, “Compounds: GSK PKIS; Assays: Nanosyn kinase panel” (2012).

Molecules are shown by their SMILES.

Experiment [1] addresses T1, Inhibitor of nuclear factor kappa-B kinase subunit epsilon (Homo sapiens) (UniProt Q14164).
T1 sequence (whole entry): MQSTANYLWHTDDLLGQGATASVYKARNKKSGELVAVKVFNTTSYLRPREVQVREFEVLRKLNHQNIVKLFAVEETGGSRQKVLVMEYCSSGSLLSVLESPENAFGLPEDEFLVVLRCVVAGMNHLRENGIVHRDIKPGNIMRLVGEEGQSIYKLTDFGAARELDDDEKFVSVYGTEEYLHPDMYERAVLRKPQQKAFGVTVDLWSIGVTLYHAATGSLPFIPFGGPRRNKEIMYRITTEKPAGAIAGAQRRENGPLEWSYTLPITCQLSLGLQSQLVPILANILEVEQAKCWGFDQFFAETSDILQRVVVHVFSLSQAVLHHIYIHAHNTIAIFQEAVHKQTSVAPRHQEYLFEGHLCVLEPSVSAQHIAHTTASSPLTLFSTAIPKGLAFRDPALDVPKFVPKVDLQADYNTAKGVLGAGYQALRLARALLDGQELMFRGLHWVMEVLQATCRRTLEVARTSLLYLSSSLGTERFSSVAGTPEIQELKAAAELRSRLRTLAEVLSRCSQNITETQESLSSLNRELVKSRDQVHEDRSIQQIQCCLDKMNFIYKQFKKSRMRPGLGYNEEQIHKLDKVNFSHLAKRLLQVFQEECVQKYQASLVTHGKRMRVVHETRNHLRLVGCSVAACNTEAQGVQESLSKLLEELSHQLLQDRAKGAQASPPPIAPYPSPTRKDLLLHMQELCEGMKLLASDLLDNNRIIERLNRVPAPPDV
The following applies: at 1 µM.

Experiment [2] concerns the target T2, Serine/threonine-protein kinase Nek1 (Homo sapiens) (UniProt Q96PY6).
T2 sequence (whole entry): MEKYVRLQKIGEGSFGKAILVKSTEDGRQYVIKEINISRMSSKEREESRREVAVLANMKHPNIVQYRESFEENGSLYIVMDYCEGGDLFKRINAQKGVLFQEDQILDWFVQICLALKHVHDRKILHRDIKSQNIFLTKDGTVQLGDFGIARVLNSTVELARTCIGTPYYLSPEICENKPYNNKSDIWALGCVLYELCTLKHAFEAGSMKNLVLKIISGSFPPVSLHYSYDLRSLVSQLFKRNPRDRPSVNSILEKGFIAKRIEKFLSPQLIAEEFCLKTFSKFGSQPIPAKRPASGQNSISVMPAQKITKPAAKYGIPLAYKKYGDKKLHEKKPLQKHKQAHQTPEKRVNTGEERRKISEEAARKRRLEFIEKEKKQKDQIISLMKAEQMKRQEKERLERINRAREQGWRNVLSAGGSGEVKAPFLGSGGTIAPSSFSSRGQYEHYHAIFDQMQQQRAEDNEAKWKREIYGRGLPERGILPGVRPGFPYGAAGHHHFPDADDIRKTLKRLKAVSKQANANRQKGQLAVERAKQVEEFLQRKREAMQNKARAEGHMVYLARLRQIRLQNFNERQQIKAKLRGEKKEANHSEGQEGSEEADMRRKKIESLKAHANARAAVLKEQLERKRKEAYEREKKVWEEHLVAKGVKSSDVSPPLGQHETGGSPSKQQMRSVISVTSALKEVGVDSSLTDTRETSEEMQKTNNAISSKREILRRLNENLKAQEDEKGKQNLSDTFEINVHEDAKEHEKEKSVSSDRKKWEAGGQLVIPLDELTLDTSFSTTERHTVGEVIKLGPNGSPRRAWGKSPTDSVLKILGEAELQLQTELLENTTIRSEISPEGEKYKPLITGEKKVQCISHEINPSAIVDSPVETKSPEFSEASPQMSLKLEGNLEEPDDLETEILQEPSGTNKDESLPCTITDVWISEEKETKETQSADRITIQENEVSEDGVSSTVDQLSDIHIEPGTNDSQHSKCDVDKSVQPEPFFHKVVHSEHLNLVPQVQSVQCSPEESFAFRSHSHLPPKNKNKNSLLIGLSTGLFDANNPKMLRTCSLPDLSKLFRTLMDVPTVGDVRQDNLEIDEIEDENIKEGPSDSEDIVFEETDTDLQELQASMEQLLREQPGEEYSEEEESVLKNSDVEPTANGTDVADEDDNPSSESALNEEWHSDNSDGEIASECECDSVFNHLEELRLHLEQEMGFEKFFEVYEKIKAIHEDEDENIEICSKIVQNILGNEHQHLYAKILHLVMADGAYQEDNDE
Conditions: at 0.1 µM.

Experiment [3] deals with T2, Serine/threonine-protein kinase Nek1 (Homo sapiens). The following applies: at 1 µM.
Experiment [4] deals with T3, Serine/threonine-protein kinase Nek2 (Homo sapiens) (UniProt P51955).
T3 sequence (whole entry): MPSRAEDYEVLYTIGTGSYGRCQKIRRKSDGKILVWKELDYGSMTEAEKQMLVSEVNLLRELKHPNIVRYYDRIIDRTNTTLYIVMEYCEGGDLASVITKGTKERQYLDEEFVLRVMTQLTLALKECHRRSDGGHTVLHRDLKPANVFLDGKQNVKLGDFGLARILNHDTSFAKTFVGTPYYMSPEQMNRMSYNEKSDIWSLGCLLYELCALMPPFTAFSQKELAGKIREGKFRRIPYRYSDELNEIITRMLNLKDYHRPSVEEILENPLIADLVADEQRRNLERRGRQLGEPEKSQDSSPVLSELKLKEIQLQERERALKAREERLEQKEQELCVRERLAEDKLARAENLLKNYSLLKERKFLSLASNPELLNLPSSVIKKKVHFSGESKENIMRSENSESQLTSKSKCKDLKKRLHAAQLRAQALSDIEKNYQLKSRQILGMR
Conditions: at 0.1 µM.

In experiment [5] the target is T3, Serine/threonine-protein kinase Nek2 (Homo sapiens). Conditions: at 1 µM.
Experiment [6] deals with Serine/threonine-protein kinase Nek6 (Homo sapiens) (UniProt Q9HC98). The following applies: at 0.1 µM.
Sequence of Serine/threonine-protein kinase Nek6 (Homo sapiens) (Q9HC98 whole entry): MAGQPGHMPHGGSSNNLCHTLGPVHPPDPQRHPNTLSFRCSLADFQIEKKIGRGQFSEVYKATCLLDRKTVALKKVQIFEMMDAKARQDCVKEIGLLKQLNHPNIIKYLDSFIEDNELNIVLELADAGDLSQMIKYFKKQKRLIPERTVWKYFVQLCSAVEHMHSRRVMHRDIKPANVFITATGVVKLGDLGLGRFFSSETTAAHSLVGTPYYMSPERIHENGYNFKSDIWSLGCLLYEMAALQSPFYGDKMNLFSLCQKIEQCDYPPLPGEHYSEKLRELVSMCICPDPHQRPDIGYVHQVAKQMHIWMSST
For experiment [7] the target is unchanged. The following applies: at 1 µM.
Experiment [8] concerns the target Serine/threonine-protein kinase Nek7 (Homo sapiens) (UniProt Q8TDX7). Conditions: at 0.1 µM.
Experiment [9] shares this target. The following applies: at 1 µM.
Experiment [10] concerns the target T4, Serine/threonine-protein kinase Nek9 (Homo sapiens) (UniProt Q8TD19).
T4 sequence (whole entry): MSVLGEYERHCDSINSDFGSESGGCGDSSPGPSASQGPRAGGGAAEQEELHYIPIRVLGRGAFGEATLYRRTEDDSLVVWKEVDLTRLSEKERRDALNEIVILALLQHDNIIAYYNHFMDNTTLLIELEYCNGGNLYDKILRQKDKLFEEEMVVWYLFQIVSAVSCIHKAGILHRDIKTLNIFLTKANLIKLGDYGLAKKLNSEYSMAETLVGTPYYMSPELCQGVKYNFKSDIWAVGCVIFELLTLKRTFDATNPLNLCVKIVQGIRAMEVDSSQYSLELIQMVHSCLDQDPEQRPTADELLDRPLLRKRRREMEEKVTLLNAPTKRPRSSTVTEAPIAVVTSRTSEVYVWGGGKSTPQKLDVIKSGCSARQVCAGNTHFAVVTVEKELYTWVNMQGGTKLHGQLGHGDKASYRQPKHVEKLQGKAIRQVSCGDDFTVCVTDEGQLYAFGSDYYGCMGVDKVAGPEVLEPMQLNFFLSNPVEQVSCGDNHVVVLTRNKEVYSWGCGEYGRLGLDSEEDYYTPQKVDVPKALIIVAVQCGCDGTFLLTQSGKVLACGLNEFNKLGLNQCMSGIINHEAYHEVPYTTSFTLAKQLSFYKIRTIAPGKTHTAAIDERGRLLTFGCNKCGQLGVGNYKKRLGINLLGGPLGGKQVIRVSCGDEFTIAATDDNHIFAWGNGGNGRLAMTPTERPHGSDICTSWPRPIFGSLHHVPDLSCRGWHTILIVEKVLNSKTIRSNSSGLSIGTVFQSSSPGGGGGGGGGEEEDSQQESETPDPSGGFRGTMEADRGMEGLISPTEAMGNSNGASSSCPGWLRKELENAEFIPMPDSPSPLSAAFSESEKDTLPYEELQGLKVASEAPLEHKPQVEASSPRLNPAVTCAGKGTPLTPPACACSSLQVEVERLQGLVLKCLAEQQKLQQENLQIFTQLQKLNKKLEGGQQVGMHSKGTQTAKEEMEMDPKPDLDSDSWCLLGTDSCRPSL
Conditions: at 0.1 µM.

Experiment [11] deals with T4, Serine/threonine-protein kinase Nek9 (Homo sapiens). Conditions: at 1 µM.
The target of experiment [12] is Serine/threonine-protein kinase PLK1 (Homo sapiens) (UniProt P53350). Conditions: at 0.1 µM.
Sequence of Serine/threonine-protein kinase PLK1 (Homo sapiens) (P53350 whole entry): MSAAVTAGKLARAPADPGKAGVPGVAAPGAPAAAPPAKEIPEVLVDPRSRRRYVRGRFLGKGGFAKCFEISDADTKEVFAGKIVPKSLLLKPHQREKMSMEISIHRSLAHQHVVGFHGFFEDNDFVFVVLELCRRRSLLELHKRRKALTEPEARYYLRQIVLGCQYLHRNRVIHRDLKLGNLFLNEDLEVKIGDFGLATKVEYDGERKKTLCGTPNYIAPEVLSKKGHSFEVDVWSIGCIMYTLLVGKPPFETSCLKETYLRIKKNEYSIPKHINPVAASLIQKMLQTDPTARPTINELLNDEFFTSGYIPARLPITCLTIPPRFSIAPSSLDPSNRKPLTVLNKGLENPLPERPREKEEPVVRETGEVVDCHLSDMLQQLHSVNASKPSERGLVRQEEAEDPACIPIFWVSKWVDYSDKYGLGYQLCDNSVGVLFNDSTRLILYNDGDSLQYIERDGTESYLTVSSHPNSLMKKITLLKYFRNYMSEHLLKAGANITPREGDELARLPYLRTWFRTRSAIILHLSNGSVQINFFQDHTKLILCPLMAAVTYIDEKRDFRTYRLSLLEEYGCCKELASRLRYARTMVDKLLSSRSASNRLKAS
For experiment [13] the target is unchanged. Conditions: at 1 µM.
The target of experiment [14] is T5, Dual specificity protein kinase TTK (Homo sapiens) (UniProt P33981).
T5 sequence (whole entry): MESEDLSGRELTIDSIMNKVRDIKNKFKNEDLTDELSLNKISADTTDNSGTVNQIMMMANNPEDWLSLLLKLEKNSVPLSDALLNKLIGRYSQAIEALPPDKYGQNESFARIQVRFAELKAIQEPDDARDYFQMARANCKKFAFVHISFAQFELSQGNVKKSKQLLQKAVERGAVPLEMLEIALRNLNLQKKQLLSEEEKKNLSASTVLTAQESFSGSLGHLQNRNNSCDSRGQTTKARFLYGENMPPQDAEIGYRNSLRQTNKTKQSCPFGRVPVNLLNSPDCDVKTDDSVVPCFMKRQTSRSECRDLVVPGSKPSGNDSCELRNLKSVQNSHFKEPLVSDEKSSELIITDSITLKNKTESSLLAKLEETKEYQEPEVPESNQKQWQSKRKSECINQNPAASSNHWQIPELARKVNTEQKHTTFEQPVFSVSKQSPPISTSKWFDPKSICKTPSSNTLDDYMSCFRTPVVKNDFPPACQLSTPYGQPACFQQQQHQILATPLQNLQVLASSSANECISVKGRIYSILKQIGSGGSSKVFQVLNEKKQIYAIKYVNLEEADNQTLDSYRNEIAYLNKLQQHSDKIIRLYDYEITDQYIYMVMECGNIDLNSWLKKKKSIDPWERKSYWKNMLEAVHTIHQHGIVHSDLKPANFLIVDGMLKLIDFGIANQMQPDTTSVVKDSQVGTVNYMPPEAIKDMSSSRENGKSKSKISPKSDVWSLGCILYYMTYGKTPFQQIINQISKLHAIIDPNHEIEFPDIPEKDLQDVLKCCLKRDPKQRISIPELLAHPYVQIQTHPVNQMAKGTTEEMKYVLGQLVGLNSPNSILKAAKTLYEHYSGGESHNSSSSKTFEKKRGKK
Conditions: at 0.1 µM.

Experiment [15] deals with T6, Receptor-type tyrosine-protein kinase FLT3 (Homo sapiens), P36888 [D835Y].
T6 sequence (whole entry): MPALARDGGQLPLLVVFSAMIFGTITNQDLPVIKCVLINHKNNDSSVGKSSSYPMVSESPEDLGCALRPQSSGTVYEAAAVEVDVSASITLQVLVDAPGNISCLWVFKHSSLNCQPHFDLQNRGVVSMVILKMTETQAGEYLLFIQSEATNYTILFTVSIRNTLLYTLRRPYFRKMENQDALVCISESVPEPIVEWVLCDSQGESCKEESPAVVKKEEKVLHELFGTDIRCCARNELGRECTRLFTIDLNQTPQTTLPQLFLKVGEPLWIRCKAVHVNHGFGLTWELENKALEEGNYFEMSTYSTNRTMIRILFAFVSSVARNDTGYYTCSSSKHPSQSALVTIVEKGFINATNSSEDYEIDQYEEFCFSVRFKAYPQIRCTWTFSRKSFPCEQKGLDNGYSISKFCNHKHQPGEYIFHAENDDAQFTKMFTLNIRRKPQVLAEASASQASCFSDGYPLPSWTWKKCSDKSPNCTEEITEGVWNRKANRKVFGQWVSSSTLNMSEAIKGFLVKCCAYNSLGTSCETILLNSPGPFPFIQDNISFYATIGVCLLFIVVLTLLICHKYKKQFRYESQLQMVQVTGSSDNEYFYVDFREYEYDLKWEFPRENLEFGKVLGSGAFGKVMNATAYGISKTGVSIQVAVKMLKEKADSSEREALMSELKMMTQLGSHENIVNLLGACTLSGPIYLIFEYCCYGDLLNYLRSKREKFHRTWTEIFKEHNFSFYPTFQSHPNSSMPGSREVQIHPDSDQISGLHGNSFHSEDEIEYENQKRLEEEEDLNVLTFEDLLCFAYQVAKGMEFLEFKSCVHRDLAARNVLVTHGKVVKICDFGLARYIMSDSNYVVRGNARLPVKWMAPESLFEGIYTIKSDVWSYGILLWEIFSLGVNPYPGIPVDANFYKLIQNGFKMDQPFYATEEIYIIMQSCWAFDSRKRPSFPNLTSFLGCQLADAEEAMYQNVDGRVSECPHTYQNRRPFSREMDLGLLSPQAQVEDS
Conditions: at 1 µM.

The target in experiment [16] is Vascular endothelial growth factor receptor 3 (Homo sapiens) (UniProt P35916). The following applies: at 0.1 µM.
Sequence of Vascular endothelial growth factor receptor 3 (Homo sapiens) (P35916 whole entry): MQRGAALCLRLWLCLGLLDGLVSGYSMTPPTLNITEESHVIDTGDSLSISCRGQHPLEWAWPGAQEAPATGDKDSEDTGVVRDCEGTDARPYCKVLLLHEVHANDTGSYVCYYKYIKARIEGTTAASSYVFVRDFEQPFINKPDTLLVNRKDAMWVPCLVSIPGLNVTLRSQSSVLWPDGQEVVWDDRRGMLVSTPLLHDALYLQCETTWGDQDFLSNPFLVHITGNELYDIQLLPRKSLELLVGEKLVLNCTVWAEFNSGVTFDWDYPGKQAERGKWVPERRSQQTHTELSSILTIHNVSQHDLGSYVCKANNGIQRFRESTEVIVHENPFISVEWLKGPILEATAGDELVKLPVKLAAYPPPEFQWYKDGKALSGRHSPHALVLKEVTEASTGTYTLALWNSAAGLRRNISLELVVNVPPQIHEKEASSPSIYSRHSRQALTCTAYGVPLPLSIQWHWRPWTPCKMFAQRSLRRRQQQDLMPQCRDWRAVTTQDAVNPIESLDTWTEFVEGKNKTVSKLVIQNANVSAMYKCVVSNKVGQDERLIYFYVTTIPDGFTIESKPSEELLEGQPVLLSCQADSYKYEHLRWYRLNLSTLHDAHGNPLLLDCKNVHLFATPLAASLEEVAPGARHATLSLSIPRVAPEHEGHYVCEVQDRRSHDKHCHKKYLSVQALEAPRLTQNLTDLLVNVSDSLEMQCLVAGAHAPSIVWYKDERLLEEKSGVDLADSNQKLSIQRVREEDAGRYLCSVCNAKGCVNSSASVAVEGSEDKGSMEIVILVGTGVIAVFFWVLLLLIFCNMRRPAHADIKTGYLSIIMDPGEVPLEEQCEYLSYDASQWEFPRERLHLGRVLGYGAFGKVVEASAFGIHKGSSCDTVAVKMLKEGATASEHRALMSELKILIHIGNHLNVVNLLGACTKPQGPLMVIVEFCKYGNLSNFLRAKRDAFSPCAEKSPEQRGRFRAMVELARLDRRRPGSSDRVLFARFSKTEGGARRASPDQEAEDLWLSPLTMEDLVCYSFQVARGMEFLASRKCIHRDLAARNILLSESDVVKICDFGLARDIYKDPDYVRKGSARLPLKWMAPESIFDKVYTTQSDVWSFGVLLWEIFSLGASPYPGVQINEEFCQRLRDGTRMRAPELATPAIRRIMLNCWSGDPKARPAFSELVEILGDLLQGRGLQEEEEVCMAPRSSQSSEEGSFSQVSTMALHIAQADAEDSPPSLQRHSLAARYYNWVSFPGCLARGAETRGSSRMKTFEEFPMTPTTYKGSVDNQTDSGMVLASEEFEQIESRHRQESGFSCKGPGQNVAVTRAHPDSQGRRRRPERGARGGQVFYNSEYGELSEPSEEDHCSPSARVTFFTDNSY
Experiment [17] has the same target. The following applies: at 1 µM.
For experiment [18], the target named is Macrophage colony-stimulating factor 1 receptor (Homo sapiens) (UniProt P07333). Conditions: at 0.1 µM.
Sequence of Macrophage colony-stimulating factor 1 receptor (Homo sapiens) (P07333 whole entry): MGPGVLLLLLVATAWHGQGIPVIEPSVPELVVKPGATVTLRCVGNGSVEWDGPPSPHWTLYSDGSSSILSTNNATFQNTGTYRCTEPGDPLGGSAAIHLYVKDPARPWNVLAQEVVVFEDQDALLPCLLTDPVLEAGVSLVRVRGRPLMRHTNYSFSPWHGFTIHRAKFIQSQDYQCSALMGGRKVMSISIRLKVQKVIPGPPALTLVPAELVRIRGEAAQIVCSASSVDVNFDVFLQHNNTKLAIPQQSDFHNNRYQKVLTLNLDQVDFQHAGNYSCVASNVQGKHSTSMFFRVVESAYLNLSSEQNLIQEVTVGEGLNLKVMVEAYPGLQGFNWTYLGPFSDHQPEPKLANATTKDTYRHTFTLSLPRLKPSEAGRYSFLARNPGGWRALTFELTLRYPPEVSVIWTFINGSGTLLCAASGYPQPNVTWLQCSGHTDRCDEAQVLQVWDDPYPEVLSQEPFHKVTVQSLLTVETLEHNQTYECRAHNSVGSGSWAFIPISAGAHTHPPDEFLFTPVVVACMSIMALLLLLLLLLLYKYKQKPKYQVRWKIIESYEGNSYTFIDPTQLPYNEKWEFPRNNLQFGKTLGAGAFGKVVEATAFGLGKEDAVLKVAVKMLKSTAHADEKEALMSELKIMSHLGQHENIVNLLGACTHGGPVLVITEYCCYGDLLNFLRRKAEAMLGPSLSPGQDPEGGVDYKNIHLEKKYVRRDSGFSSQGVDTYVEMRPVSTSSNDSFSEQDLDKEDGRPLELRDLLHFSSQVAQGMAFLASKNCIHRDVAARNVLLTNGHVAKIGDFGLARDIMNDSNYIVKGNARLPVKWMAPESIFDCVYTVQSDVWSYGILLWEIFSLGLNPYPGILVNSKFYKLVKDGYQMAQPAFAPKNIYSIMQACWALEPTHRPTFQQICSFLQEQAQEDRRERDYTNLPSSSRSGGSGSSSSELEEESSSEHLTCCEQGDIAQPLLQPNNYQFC
Experiment [19] has the same target. Conditions: at 1 µM.
In experiment [20] the target is Tyrosine-protein kinase Fyn (Homo sapiens) (UniProt P06241). The following applies: at 0.1 µM.
Sequence of Tyrosine-protein kinase Fyn (Homo sapiens) (P06241 2-537 limits assumed): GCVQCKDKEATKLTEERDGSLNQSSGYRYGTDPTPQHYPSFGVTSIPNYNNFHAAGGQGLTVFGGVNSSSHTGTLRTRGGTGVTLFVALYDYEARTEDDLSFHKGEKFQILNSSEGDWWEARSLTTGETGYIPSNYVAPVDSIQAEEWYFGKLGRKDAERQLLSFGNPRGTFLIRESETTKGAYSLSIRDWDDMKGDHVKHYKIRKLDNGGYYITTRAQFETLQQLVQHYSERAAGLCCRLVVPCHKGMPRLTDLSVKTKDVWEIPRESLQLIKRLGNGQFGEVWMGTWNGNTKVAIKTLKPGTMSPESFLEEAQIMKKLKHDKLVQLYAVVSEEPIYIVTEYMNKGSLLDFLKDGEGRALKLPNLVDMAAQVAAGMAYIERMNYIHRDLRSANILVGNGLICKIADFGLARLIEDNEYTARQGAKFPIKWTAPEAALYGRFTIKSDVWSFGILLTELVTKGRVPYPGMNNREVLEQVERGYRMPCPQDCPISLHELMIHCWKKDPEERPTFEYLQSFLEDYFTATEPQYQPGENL

Sequence of Serine/threonine-protein kinase Nek7 (Homo sapiens) (Q8TDX7 whole entry, looked up): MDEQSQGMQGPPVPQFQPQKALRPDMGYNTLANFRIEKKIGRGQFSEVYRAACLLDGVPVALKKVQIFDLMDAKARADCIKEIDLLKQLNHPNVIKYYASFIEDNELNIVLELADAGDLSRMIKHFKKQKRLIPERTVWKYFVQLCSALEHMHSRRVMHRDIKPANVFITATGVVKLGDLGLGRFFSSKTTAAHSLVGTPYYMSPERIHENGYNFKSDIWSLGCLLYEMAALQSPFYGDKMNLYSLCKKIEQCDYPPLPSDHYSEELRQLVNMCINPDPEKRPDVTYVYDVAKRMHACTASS

What is called inhibition is the relative decrease from the control value, in per cent. Turning to `Nc1nccc(C#Cc2cncnc2Nc2ccc(OCc3cccc(F)c3)c(Cl)c2)n1`, the inhibition in [1] is 6.36%; in [2] it was 2.09%; in experiment [3] it was 3.18%; in experiment [4], 4.14%; in [5], 5.98%; in [6], 1.4%. Besides, the inhibition in [7] is -0.89%; in [8] it was 3.1%; in experiment [9], 3.35%; in experiment [10], 8.89%; in experiment [11], 1.53%; in [12], 3.36%. The inhibition in experiment [13] was 3.68%; in experiment [14], 5.31%; in experiment [15], 7.19%; in [16], 3.89%; in experiment [17], 0.33%; in [18] it was 2.3%. Further, the inhibition in [19] was 5.18%; in [20], -0.31%.
For the compound `CN(C)C(=O)O[C@@H]1CN[C@@H](C#Cc2cc3ncnc(Nc4ccc(OCc5cccc(F)c5)c(Cl)c4)c3s2)C1`, the inhibition was -2.71% in [1]; 1.22% in experiment [2]; 0.34% in [3]; 2% in experiment [4]; 2.88% in experiment [5]; 0.28% in experiment [6]. Moreover, the inhibition in experiment [7] is -0.53%; in experiment [8], 3.24%; in experiment [9], 2.3%; in experiment [10], 0.42%; in experiment [11] it was 5.37%; in [12], 4.55%. For the same compound, the inhibition in experiment [13] was 3.19%; in experiment [14] it was 1.31%; in experiment [15], -2.2%; in experiment [16] it was -0.2%; in experiment [17], 0.49%; in experiment [18], -1.87%. Besides, the inhibition in experiment [19] is 2.32%; in experiment [20], 1.01%.
